High-throughput results: PubChem BioAssay, National Center for Advancing Translational Sciences (NCATS)
PGK inhibitor = qHTS Assay to Find Inhibitors of Phosphoglycerate Kinase; Phosphoglycerate kinase, glycosomal (Trypanosoma brucei brucei), P07378; PGK/GAPDH coupled, Kinase-Glo luminescence, 60 min; Potency, µM (series often up to 57.5 µM), without a hit: at the top dose activity change, negative = inhibition, actives largely listed as inhibitors; actives 0.043% (n = 380,000); note: % is set by controls: 0 for no effect and ±100 for the full control effect; nearly all actives have a fitted effect of over 60% in size
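Recombinant glycosomal PGK reaction used 1,3-bisphosphoglycerate generated in-well by GAPDH (100nM final) in 100mM TEA pH 7.6, 5mM MgCl2, 0.01% Tween-20. After 60 minutes at room temperature, ATP was read by Kinase-Glo Plus luminescence end-point.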
Rango dissoc inh = qHTS Assay for Inhibitors of RanGTP induced Rango (Ran-regulated importin-beta cargo) - Importin beta complex dissociation; Potency, µM (top dose mostly 46.1 µM), for inactives: at the top dose activity change, negative = inhibition; Snurportin-1 (Homo sapiens) + GTP-binding nuclear protein Ran (Homo sapiens) + Importin …; actives 0.071% (n = 340,000); AID 540253, 2011; Biochemical FRET Rango-importin beta, RanGTP-induced dissociation; calls by dose curve; note: % of control where 0% means no effect; nearly all actives have a fitted effect of over 45% in size
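Compounds sat 5 min at room temperature with 0.1 uM Rango biosensor plus 0.25 uM importin beta, then FRET pre-read. RanGTP-RCC1 (0.6 uM Ran, 2mM GTP, 0.2 uM RCC1) added for 45 min, and the CFP/YFP post-read measured blocked complex dissociation.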
ELG1 DNA repair = qHTS screen for small molecules that inhibit ELG1-dependent DNA repair in human embryonic kidney (HEK293T) cells expressing luciferase-tagged ELG1; Potency, µM (doses to about 46.1 µM), inactives show top-dose activity change, negative = inhibition, most hits filed as inhibitors; actives 2.3% (n = 330,000); HEK293T ELG1-luciferase reporter, luminescence, 16 h; DNA damage induced by 5-fluorouridine; note: % is set by controls: 0 for no effect and ±100 for the full control effect; nearly all actives have a fitted effect of over 55% in size
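Luminescence from the luciferase reporter, measured 30 min after ONE-Glo reagent at room temperature, was the read-out. Beforehand, 2,000 cells per well were exposed for 16 hr at 37 °C to 5-fluorouridine together with compound or vehicle.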
Rango-impB inh = qHTS Assay for Inhibitors of Rango (Ran-regulated importin-beta cargo) - Importin beta complex formation; Rango CFP/YFP FRET sensor + importin beta, 45 min; Potency, µM (doses to about 92.2 µM), for inactives: at the top dose inhibition of complex formation; actives 0.031% (n = 340,000); AID 540263, 2011; calls by dose curve;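 note: 0% = DMSO wells and 100% = buffer wells lacking importin beta; nearly all actives have a fitted effect of over 15% in size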
Target sequence (Q14974 whole entry, looked up): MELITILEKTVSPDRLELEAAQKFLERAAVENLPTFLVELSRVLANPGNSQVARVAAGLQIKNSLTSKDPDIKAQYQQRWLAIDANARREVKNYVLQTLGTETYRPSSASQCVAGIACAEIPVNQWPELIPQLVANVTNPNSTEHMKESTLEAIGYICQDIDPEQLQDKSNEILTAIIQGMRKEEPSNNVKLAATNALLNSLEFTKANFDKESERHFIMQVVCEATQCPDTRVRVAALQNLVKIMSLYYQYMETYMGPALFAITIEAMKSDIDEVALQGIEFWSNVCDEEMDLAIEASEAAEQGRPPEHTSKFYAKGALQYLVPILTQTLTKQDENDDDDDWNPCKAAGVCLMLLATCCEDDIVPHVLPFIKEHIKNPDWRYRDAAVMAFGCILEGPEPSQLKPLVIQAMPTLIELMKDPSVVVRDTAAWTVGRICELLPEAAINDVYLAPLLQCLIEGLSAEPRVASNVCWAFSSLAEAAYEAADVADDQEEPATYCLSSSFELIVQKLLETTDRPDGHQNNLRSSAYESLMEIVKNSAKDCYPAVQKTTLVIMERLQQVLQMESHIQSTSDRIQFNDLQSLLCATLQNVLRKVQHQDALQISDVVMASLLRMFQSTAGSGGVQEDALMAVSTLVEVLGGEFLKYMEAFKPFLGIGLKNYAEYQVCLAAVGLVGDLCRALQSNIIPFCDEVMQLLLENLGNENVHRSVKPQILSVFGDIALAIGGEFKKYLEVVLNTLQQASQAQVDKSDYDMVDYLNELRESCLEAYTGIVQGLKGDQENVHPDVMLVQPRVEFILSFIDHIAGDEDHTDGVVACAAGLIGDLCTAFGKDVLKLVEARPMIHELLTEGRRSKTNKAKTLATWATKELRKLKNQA
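FRET biosensor (snurportin 1 IBB flanked by EYFP and cerulean), 50 nM, with compound 5 min, then 0.125 microM importin beta in PBS, 1 mM DTT, 0.02% Tween-20, 0.1% BSA. CFP/YFP ratio read after 45 min at room temperature; pre-read flags interference.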
Tb PFK inh-1 = qHTS Assay to Find Inhibitors of T. brucei phosphofructokinase; ATP-dependent 6-phosphofructokinase (Trypanosoma brucei brucei), O15648; T. brucei PFK, ADP-Glo luminescence; Potency, µM (top dose mostly 57.5 µM), without a hit: at the highest dose activity, negative = inhibition, hits mostly inhibitors; actives 0.17% (n = 330,000);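 note: 0% = uninhibited 1x PFK enzyme wells and -100% = no-enzyme wells; nearly all actives have a fitted effect of over 60% in size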
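1.25 nM PFK with 0.5 mM F6P and 0.1 mM ATP in 0.1 M TEA pH 8.0, 5 mM MgCl2, incubated 45 min at room temperature; ADP measured by ADP-Glo luminescence; compounds titrated up to 57 uM.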
PKM2 activator = qHTS Assay for Activators of Human Muscle isoform 2 Pyruvate Kinase; Pyruvate kinase PKM (Homo sapiens), P14618; purified PKM2, Kinase-Glo ATP luminescence, activation; response scale: 0% is enzyme alone, no compound; Potency, µM (series often up to 57.5 µM), inactives show at the highest dose activation, most hits filed as activators; actives 0.34% (n = 260,000); AID 1631, 2009; note: % is set by controls: 0 for no effect and ±100 for the full control effect; nearly all actives have a fitted effect of over 55% in size
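hPK-M2, >95% pure; 0.1 mM ADP / 0.5 mM PEP final; imidazole pH7.2 buffer w/ 7 mM MgCl2, 50 mM KCl; 1 h RT; Kinase-Glo lum. Intermediate enzyme activity for dual inhibitor/activator qHTS.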
Tb PFK KinaseGlo = Tb PFK orthogonal confirmatory assay using ATP depletion (Kinase-Glo Plus) as an alternative measure of Tb PFK activity: Hit Validation. shares compounds with Tb PFK inh-1. Tb PFK enzyme, ATP depletion, Kinase-Glo Plus luminescence. Potency, µM (highest dose often 57.5 µM), for inactives: top-dose inhibition. actives 47% (n = 1,100). AID 504636, 2011; calls by dose curve; note: nearly all actives have a fitted effect of over 60% in size
Tb PFK inh-2 = Inhibitors of T. brucei phosphofructokinase: Hit Validation; shares compounds with Tb PFK inh-1; purified T. brucei PFK, ADP-Glo luminescence, 45 min; Potency, µM (series often up to 57.5 µM), without a hit: top-dose activity change, negative = inhibition, most hits filed as inhibitors; actives 41% (n = 1,100);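 note: plate controls were full PFK enzyme control for no effect and no enzyme control for full effect; nearly all actives have a fitted effect of over 60% in size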
* = called active by the depositor; i = inactive; ? = inconclusive; nt = no result given; [ ] = dose if it differs, or a comment. A selection: hits, their analogues and other compounds. The true share with any hit is near 2.4%. Unless noted, calls come from the whole dose curve; as a rule, active = well fitted curve in the direction sought with a large enough effect; inconclusive = small, poorly fitted or top-dose-only effect, or another doubt; inactive = no such curve, though single readings can be large; an effect the other way counts as inactive or inconclusive. Potency is the fitted concentration of half-maximal effect.

SMILES	PGK inhibitor	Rango dissoc inh	ELG1 DNA repair	Rango-impB inh	Tb PFK inh-1	PKM2 activator	Tb PFK KinaseGlo	Tb PFK inh-2
CSc1nc2ccccc2n1C(=O)Oc1ccccc1	-8%	9%	7%	0%	-13%	?	nt	nt
CC(=O)Nc1ccc(S(=O)(=O)NC(CSc2ccc(C(=O)O)cc2[N+](=O)[O-])C(=O)O)cc1 (stereo not drawn)	-6%	-6%	-3%	-1%	?	nt	-26%	?
CC(C)CN1Cc2ccccc2-n2nncc2C1	-10%	nt	nt	nt	nt	nt	nt	nt
Cc1nnc(NC(=O)c2cccn(Cc3ccccc3)c2=O)s1	-10%	nt	nt	nt	nt	nt	nt	nt
O=C(NNC(=O)c1ccccc1Br)c1ccc2nc[nH]c2c1	-8%	7%	11%	2%	21µM*	2%	?	?
Cc1cccc(NC(=O)N[C@@H]2N=C(c3ccccc3)c3ccccc3N(CC(=O)c3ccccc3C)C2=O)c1	nt	nt	nt	nt	nt	-12%	nt	nt
N#C/C(=C\c1ccc(O)cc1)C(=O)O	2%	2%	nt	1%	nt	nt	nt	nt
O=C(c1ccc(NC(=S)Nc2ccc(Cl)c(Cl)c2)cc1)N1CCCC1	-4%	-13%	?	-1%	21µM*	-11%	?	?
CCC(=NCCCN(CC)CC)c1c(O)n(-c2ccccc2)c(=O)[nH]c1=O	-4%	4%	10%	0%	-2%	1%	nt	nt
Nc1c(C(=O)NCCN2CCOCC2)c2nc3ccccc3nc2n1Cc1ccccc1	-7%	?	?	?	-8%	-5%	nt	nt
O=C(CCc1nc(C2=CCN(Cc3cccc(Cl)c3)CC2)no1)Nc1ccccc1F	-3%	nt	nt	nt	nt	nt	nt	nt
CN1CCc2cc(O)c(O)cc2C(c2ccccc2)C1 (stereo not drawn)	1%	9%	16%	3%	?	nt	?	?
CCOC(=O)c1c(C)n(Cc2ccccc2)c2ccc(OCC(O)CN3C(=O)CNC3=O)cc12 (stereo not drawn)	nt	5%	?	0%	-1%	-1%	nt	nt
Clc1ccc(CSc2nnc([C@@H]3CCCN3)o2)cc1Cl	-9%	-9%	4%	1%	30µM*	0%	12µM*	27µM*
Cc1cccc(CN2C(=O)CN=C(c3ccccc3Cl)c3cc(Cl)ccc32)c1	-1%	nt	nt	nt	nt	nt	nt	nt
Cc1cc(NC(=O)c2cccn(Cc3cccc(Cl)c3)c2=O)no1	-8%	nt	nt	nt	nt	nt	nt	nt
C=CCNc1oc(-c2cccc(Cl)c2)nc1C#N	0%	13%	?	2%	27µM*	nt	17µM*	30µM*
COC(=O)C1CCN(C(=O)COC(=O)c2cc(-c3ccccc3)nc3ccc(OC)cc23)CC1	-10%	?	18µM*	?	?	nt	?	?
O=[N+]([O-])/C=C\c1ccc(N2CCCC2)c(F)c1	-8%	9%	?	0%	?	0%	2.4µM*	6µM*
O=C1OC(/C(=C\Nc2cc(Cl)ccc2O)[N+](=O)[O-])c2ccccc21 (stereo not drawn)	0%	21%	?	2%	?	1%	3%	-13%
Cc1cc(OCC(=O)NCc2ccc(S(N)(=O)=O)cc2)c2c3c(c(=O)oc2c1)CCC3	-7%	25%	26%	-3%	0%	1%	nt	nt
CCc1ccc(N2C(=O)NC(=O)/C(=C\C=C\c3ccco3)C2=O)cc1	-14%	-14%	?	?	?	24%	?	?
Cc1ccc(N/C=C(\C2OC(=O)c3ccccc32)[N+](=O)[O-])c(C)c1 (stereo not drawn)	i	12%	?	0%	?	-5%	1%	0%
NNC(=O)CNc1cccc(Cl)c1	-2%	-21%	13%	-1%	12µM*	-3%	24µM*	27µM*
O=P1(NCCCn2cc[n+](Cc3nc4ccccc4[nH]3)c2)C=C(c2ccccc2)OC(c2ccccc2)=C1	9%	-12%	17%	2%	4%	0%	nt	nt
SMILES	PGK inhibitor	Rango dissoc inh	ELG1 DNA repair	Rango-impB inh	Tb PFK inh-1	PKM2 activator	Tb PFK KinaseGlo	Tb PFK inh-2
N#Cc1cc2c(nc1SCC(=O)Nc1ccc(F)c(Cl)c1)C1CCN2CC1	0%	nt	nt	nt	nt	nt	nt	nt
COC(=O)c1ccc2c(c1)C(C)(C)C(/C=C/c1ccccc1O)=[N+]2C	-4%	0%	6.5µM*	10%	13µM*	-35%	-4%	?
Cn1c2c(c3ccccc31)CCNCC2	nt	nt	nt	nt	nt	-6%	nt	nt
O=C(c1cccn(Cc2cccc(Cl)c2)c1=O)N1CCOCC1	-6%	1%	-6%	-3%	24µM*	3%	21µM*	24µM*
COc1ccc(NS(=O)(=O)c2cc(NC(=O)COc3ccccc3)ccc2N2CCOCC2)cc1	i	-15%	?	0%	0%	nt	nt	nt
CN1CCc2cccc3c2[C@@H]1Cc1ccc(O)c(O)c1-3	-8%	-28%	-8%	?	4.3µM*	?	1.7µM*	6µM*
O=c1oc2ccccc2c(O)c1[C@H]1c2ccc(O)cc2Oc2c1c(=O)oc1ccccc21	-8%	17%	?	-3%	?	29%	-26%	?
O=C(c1ccccc1)N1CCC2(CC1)OCCO2	0%	1%	1%	0%	1%	0%	nt	nt
CCCCCc1nnc(NC(=O)Cc2cccs2)s1	?	-7%	-1%	-8%	?	10%	?	?
O=C1NC(=O)N(Cc2ccc(F)cc2)C(=O)/C1=C\C=C\c1ccco1	-10%	?	?	?	?	?	nt	nt
CCOC(=O)c1c(NC(=O)COC(=O)c2ccc(NC(=O)CC#N)cc2)sc(C(=O)NC)c1C	-8%	-4%	?	?	0.85µM*	nt	6µM*	6.7µM*
